Here are results for 8 compounds from PubChem BioAssay (NCI).

This is part of a sample that, as a whole, favours compounds with a hit. Of some 83,000 tested, about 20% had one in any assay.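 96-well plates, one dose, 48 hours. Percent growth reported; active if below 10.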 Values without a mark were called inactive. Active and inactive are the calls of the source.

Test systems include NCI-H23 lung; NCI-H226 lung; NCI-H322M lung; HOP-62 NSCLC; NCI-H460 lung; NCI-H522 lung; A549/ATCC NSCLC; 786-0 renal; COLO 205 colon; DU-145 prostate; K-562 leukemia; MDA-MB-231 breast; SF-268 CNS; SF-295 CNS; SF-539 CNS; UACC-257 melanoma; M14 melanoma; HCT-15 colon; MALME-3M melanoma; RXF 393 renal.
Common to all, as to test: NCI-60 one-dose screen, 48 h (100 = growth as untreated, 0 = no growth, -100 = all killed)
Common to all, as to details: 10 µM unless noted

`O=C(/C=C/c1ccc(Cl)cc1)c1ccccc1`: the growth in the assay on NCI-H23 lung is 109%; with NCI-H226 lung, 91%; in the assay on NCI-H322M lung it was 92.2%; in the assay on HOP-62 NSCLC, 115%; in the assay with NCI-H460 lung, 107%; in the assay with NCI-H522 lung it was 81.1%. The growth in the assay with A549/ATCC NSCLC was 88.9%; with 786-0 renal, 93.7%; in the assay on COLO 205 colon, 120%; in the assay on DU-145 prostate it was 106%; with K-562 leukemia it was 66.6%; in the assay on MDA-MB-231 breast, 119%. In addition, the growth in the assay with SF-268 CNS was 102%; in the assay on SF-295 CNS it was 94.3%; with SF-539 CNS, 103%; with UACC-257 melanoma it was 102%; in the assay with M14 melanoma, 100%; in the assay on HCT-15 colon, 75.4%.

For `COc1ccc(-c2csc(NC(=O)c3cc(O)c(O)c(O)c3)n2)cc1`, the growth in the assay on NCI-H23 lung was 78.5%; in the assay with NCI-H226 lung it was 82.3%; in the assay with NCI-H322M lung it was 76.9%; in the assay with HOP-62 NSCLC it was 64.8%; in the assay with NCI-H460 lung, 53.7%; with NCI-H522 lung, -22.9% (active). Besides, the growth in the assay with A549/ATCC NSCLC is 58.6%; with 786-0 renal, 64.4%; in the assay with COLO 205 colon, 91.4%; in the assay on DU-145 prostate, 65.2%; in the assay on K-562 leukemia it was 44.8%; with MDA-MB-231 breast, 56%. Also, the growth is 54.5% in the assay with SF-268 CNS; 73.4% in the assay with SF-295 CNS; 62.7% with SF-539 CNS; 87.3% in the assay on UACC-257 melanoma; 63.2% in the assay with M14 melanoma; 30.4% with HCT-15 colon.

In the case of `COC(=O)[C@]1(CCSC)N[C@H](c2cn(-c3ccccc3)nc2C)[C@@H]2C(=O)N(c3ccccc3)C(=O)[C@@H]21`, the growth in the assay with NCI-H23 lung was 94.9%; in the assay on NCI-H226 lung, 99.7%; with NCI-H322M lung, 115%; in the assay with HOP-62 NSCLC, 107%; in the assay on NCI-H460 lung, 106%; in the assay with NCI-H522 lung, 97.4%. In addition, the growth with A549/ATCC NSCLC was 103%; with 786-0 renal, 104%; with COLO 205 colon, 112%; with DU-145 prostate, 119%; in the assay with MALME-3M melanoma, 105%; in the assay on MDA-MB-231 breast, 109%. Besides, the growth is 109% in the assay on RXF 393 renal; 114% in the assay with SF-268 CNS; 106% in the assay on SF-295 CNS; 113% in the assay with UACC-257 melanoma; 95.9% in the assay with M14 melanoma.

On to `COc1cc(/C=C/C(=O)Nc2cccnc2Nc2cc(OC)c(OC)c(OC)c2)cc(OC)c1OC`, for which the growth in the assay on NCI-H23 lung was 93%; in the assay with NCI-H226 lung, 93.1%; with NCI-H322M lung, 115%; in the assay on HOP-62 NSCLC it was 106%; in the assay on NCI-H460 lung it was 95.4%; with NCI-H522 lung, 87.6%. Moreover, the growth was 85.4% in the assay with A549/ATCC NSCLC; 86.3% in the assay on 786-0 renal; 113% in the assay on COLO 205 colon; 105% with DU-145 prostate; 107% in the assay on MALME-3M melanoma; 90.7% in the assay with MDA-MB-231 breast. Further, the growth in the assay with RXF 393 renal was 108%; in the assay with SF-268 CNS it was 105%; in the assay with SF-295 CNS, 92.8%; with SF-539 CNS, 98.1%; with UACC-257 melanoma, 93.4%; with M14 melanoma, 100%. For the same compound, the growth in the assay with HCT-15 colon is 97.3%.

In the case of `Cc1cc2c(C#N)n3c(c2cc1C)C(=O)C(c1ccccc1)Oc1ccccc1-3` (stereo not drawn), the growth with NCI-H23 lung was 21%; in the assay with NCI-H226 lung, 34.6%; in the assay on NCI-H322M lung, 81.8%; in the assay with HOP-62 NSCLC it was 35.7%; in the assay on NCI-H460 lung it was 42.1%; in the assay with NCI-H522 lung, -35.7% (active). For the same compound, the growth with A549/ATCC NSCLC is 4.49% (active); with 786-0 renal it was 41.7%; in the assay on COLO 205 colon, 56.6%; in the assay on DU-145 prostate, 64.4%; in the assay with K-562 leukemia, 12.7%; in the assay on MDA-MB-231 breast it was 58.9%. In addition, the growth in the assay with SF-268 CNS was 35.1%; in the assay on SF-295 CNS, 14.8%; with SF-539 CNS, 74%; with UACC-257 melanoma, 44.7%; in the assay on M14 melanoma, 36.8%; with HCT-15 colon it was 16.4%.

On to `COc1cc(/C=C/C(=O)c2c(-c3ccc(F)cc3)nc3sc(C)nn23)cc(OC)c1OC`, for which the growth was 51.4% in the assay on NCI-H23 lung; 38.9% in the assay with NCI-H226 lung; 52.6% with NCI-H322M lung; 9.53% (active) in the assay with HOP-62 NSCLC; 11.8% in the assay with NCI-H460 lung; -27% (active) with NCI-H522 lung. Moreover, the growth with A549/ATCC NSCLC was 12.2%; in the assay with 786-0 renal it was 24.6%; in the assay with COLO 205 colon, 33%; in the assay with DU-145 prostate, 0.196% (active); with K-562 leukemia, 2.54% (active); in the assay on MDA-MB-231 breast, 7.91% (active). In addition, the growth was 16.6% in the assay on SF-268 CNS; 49.6% in the assay on SF-295 CNS; 21.2% with SF-539 CNS; 46.6% in the assay with UACC-257 melanoma; 34.9% in the assay on M14 melanoma.

Regarding `Cc1c(C(N)=O)sc2c1c(=O)n(Cc1ccccc1)c1nnc(SCC(=O)Nc3ccc(Cl)cc3)n21`, the growth was 57.7% with NCI-H23 lung; 9.97% (active) in the assay with NCI-H226 lung; 28.9% in the assay with NCI-H322M lung; -6.06% (active) in the assay on HOP-62 NSCLC; -12.3% (active) in the assay on NCI-H460 lung; 17.2% with NCI-H522 lung. Moreover, the growth was 20.7% with A549/ATCC NSCLC; -41.2% (active) with 786-0 renal; 50.7% with COLO 205 colon; 39.5% in the assay on DU-145 prostate; 15.8% in the assay on MALME-3M melanoma; -6.85% (active) in the assay on MDA-MB-231 breast. Moreover, the growth with RXF 393 renal was 38%; with SF-268 CNS, 60.1%; with SF-295 CNS, 49.4%; in the assay with UACC-257 melanoma, 35.3%; in the assay on M14 melanoma, 40.5%; in the assay on HCT-15 colon, 82.5%.

As for `COc1cc(/C=C/C(=O)Nc2ccc3c(c2)/C(=C\c2cccn2C)C(=O)N3)cc(OC)c1OC`, the growth in the assay with NCI-H23 lung is 57%; in the assay with NCI-H226 lung, 67.3%; with NCI-H322M lung, 61.2%; with HOP-62 NSCLC, 45.5%; with NCI-H460 lung, 55.4%; with NCI-H522 lung, 5.66% (active). Further, the growth in the assay with A549/ATCC NSCLC was 37.5%; in the assay with 786-0 renal, 54.8%; in the assay with COLO 205 colon, 53.7%; in the assay on DU-145 prostate it was 63%; with K-562 leukemia it was 28.4%; in the assay with MDA-MB-231 breast, 36.5%. Also, the growth in the assay with SF-268 CNS was 69.3%; with SF-295 CNS, 38.3%; with SF-539 CNS it was 56.7%; in the assay on UACC-257 melanoma, 62%; with M14 melanoma it was 49.5%; with HCT-15 colon, 32.5%.
